Test results: PubChem BioAssay (Tox21)
Records with an inconclusive call do not appear. Activity calls are given as the source filed them. Unless noted, the call rests on the fitted dose curve; in most records, active means well fitted curve in the direction sought with a large enough effect in the repeat runs; inconclusive means weak or mixed curves; inactive means no such curve, though single readings can be large; an effect the other way counts as inactive or inconclusive.

Tests used:
[1] = qHTS assay for small molecule agonists of the p53 signaling pathway (AID 651631; calls by dose curve; further: nearly all actives have a fitted effect of over 15% in size)
Method in brief: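 We treat p53RE-bla HCT-116 cells with compounds for 16 h at 37 °C, add LiveBLAzer B/G FRET substrate for 2 h at room temperature, and measure fluorescence intensity.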

[2] = qHTS assay for small molecules that induce genotoxicity in human embryonic kidney cells expressing luciferase-tagged ATAD5 (AID 651632); further: nearly all actives have a fitted effect of over 15% in size
Method in brief: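 A rise in luciferase signal from ATAD5-tagged HEK293T cells marks genetic stress. Cells were exposed to compounds for 16 hr at 37C, 5% CO2, then luciferase was quantified after a 30 min room-temperature incubation with Amplite.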

[3] = qHTS assay for small molecule agonists of the p53 signaling pathway - cell viability (AID 651633; calls by dose curve;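 further: p53RE-bla HCT reporter cells with a stable beta-lactamase p53 reporter; series mostly up to about 83 µM; nearly all actives have a fitted effect of over 30% in size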)
Method in brief: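 Viability counter-read: CellTiter-Glo luminescence (30 min, room temperature) in the same p53RE-bla plates. These plates had been exposed to compounds for 16 h at 37 C.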

[4] = qHTS assay for small molecules that induce genotoxicity in human embryonic kidney cells expressing luciferase-tagged ATAD5 - cell viability (AID 651634; calls by dose curve; further: nearly all actives have a fitted effect of over 25% in size)
Method in brief: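 Cytotoxicity counter-readout: after 15.5 hr compound treatment at 37C, live-cell protease activity in ATAD5-luciferase HEK293T cells measured by CellTiter-Fluor fluorescence, 30 min development at 37C.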

[5] = qHTS assay for small molecule disruptors of the mitochondrial membrane potential - cell viability (AID 720634; calls by dose curve;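 further: human HepG2 liver cancer cells; series mostly up to about 83 µM; nearly all actives have a fitted effect of over 20% in size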)
Method in brief: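 Cytotoxicity was quantified from ATP content by CellTiter-Glo luminescence in the same wells as the MMP dye read-out. HepG2 (2,000 cells/well) were plated overnight and exposed to compounds for 1 hr at 37 C.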

[6] = qHTS assay for small molecule disruptors of the mitochondrial membrane potential (AID 720635); further: potency means the concentration at half of the fitted maximal effect
Method in brief: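 Mitochondrial membrane potential tracked with Mito-MPS dye, red aggregates (ex 540/em 590 nm) against green monomers (ex 490/em 535 nm). Compound treatment 1 hr at 37C, dye 30 min in HepG2.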

[7] = qHTS assay to test for compound auto fluorescence at 590 nm (red) in HepG2 cells (AID 720674)
Method in brief: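 We screened compounds on adherent HepG2 cells, incubating them for an hour at 37 C in 5% CO2 before reading emission at 590 nm under 540 nm excitation; values reflect equivalence to Rose Bengal sodium fluorescence.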

[8] = qHTS assay to test for compound auto fluorescence at 535 nm (green) in HepG2 cells (AID 720675)
[9] = qHTS assay to test for compound auto fluorescence at 460 nm (blue) in HEK293 cells (AID 720678)
Method in brief: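 Blue read-out at excitation 405 nm and emission 460 nm follows overnight compound exposure of HEK293 cells at 37C in 5% CO2. Activity is given as auto fluorescence equivalency to triamterene.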

[10] = qHTS assay to test for compound auto fluorescence at 590 nm (red) in HEK293 cells (AID 720679)
Method in brief: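 Red channel, Ex/Em 540/590nm; signal expressed as equivalency to Rose Bengal sodium. HEK293, 2,000 cells/well, 10% dialyzed FBS; 23 nL compound pinned after 4-5 hr attachment; overnight 37C/5% CO2 before reading.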

[11] = qHTS assay to test for compound auto fluorescence at 535 nm (green) in HEK293 cells (AID 720680)
[12] = qHTS assay to test for compound auto fluorescence at 460 nm (blue) in HEK293 cell free culture (AID 720681)
Method in brief: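 Blue fluorescence (Ex 405/Em 460 nm, triamterene-equivalent) was read immediately after pin transfer of compound or DMSO into medium (DMEM, 10% FBS) without cells.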

[13] = qHTS assay to test for compound auto fluorescence at 535 nm (green) in HEK293 cell free culture (AID 720682)
Method in brief: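 Green-channel intensity (Ex/Em 485/535 nm) was recorded from compound-treated wells containing only DMEM with 10% FBS. Fluorescein provided the equivalency standard.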

[14] = qHTS assay to test for compound auto fluorescence at 590 nm (red) in HEK293 cell free culture (AID 720683)
Method in brief: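 Red-channel autofluorescence of compounds in culture medium (DMEM, 10% FBS), no cells, measured at 540/590 nm. Rose Bengal sodium is the reference fluorophore for equivalence.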

[15] = qHTS assay to test for compound auto fluorescence at 590 nm (red) in HepG2 cell free culture (AID 720684)
Method in brief: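 No cells present: MEM + 10% FBS only. Compound pinned in, red label read (540/590 nm). Activity = fluorescence equivalent to Rose Bengal sodium.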

[16] = qHTS assay to test for compound auto fluorescence at 460 nm (blue) in HepG2 cell free culture (AID 720685)
Method in brief: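 Cell-free plates of MEM plus 10% FBS received 23 nL compound or DMSO vehicle; blue-channel (405/460 nm) intensity scored against triamterene as reference fluorophore.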

[17] = qHTS assay to test for compound auto fluorescence at 535 nm (green) in HepG2 cell free culture (AID 720686)
[18] = qHTS assay to test for compound auto fluorescence at 460 nm (blue) in HepG2 cells (AID 720687)
Method in brief: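 Blue-channel autofluorescence (Ex/Em 405/460 nm, triamterene-equivalent) was measured after 1 hr compound exposure at 37 C, 5% CO2. Cells were HepG2, plated overnight at 37 C in MEM plus 10% FBS.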

[19] = biological target: Glucocorticoid receptor (Homo sapiens) (UniProt P04150); test: qHTS assay to identify small molecule agonists of the glucocorticoid receptor (GR) signaling pathway (AID 720691; active means well fitted activation curve with a large enough effect in the signal ratio in the repeat runs, not every such curve was filed as active; the % refers to the signal ratio)
Glucocorticoid receptor (Homo sapiens), sequence (P04150 whole entry, looked up): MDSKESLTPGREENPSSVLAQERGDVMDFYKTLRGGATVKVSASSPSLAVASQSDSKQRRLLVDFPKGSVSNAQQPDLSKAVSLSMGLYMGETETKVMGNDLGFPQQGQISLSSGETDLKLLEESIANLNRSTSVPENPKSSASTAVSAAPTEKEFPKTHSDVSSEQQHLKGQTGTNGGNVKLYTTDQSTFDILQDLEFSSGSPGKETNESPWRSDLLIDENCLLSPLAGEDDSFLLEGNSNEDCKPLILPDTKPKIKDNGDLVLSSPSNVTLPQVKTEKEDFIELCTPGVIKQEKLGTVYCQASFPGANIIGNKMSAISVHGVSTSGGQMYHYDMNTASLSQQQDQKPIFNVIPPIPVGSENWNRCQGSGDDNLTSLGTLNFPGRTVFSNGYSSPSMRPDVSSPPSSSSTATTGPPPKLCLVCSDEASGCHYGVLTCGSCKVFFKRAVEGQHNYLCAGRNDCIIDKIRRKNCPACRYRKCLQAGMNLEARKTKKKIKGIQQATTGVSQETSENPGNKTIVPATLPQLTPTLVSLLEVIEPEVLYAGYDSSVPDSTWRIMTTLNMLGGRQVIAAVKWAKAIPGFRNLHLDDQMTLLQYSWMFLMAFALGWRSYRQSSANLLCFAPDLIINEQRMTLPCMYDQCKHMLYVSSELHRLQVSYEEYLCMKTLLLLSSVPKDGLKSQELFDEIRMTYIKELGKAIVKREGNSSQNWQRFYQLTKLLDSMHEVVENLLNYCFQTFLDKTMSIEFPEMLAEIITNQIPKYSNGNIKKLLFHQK
Method in brief: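 Agonist-mode qHTS in HeLa cells stably expressing a glucocorticoid-response-element beta-lactamase reporter. Fluorescence intensity read with FRET substrate (2 h, room temperature) after 18 h compound treatment at 37 C.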

[20] = biological target: Glucocorticoid receptor (Homo sapiens) (UniProt P04150); test: qHTS assay to identify small molecule antagonists of the glucocorticoid receptor (GR) signaling pathway (AID 720692; active means well fitted inhibition curve with a large enough effect in the signal ratio in the repeat runs, not every such curve was filed as active; the % refers to the signal ratio)
Method in brief: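 Inhibition of dexamethasone-driven (5 nM final) beta-lactamase expression was measured in GRE-reporter HeLa cells over 18 h at 37C. Fluorescence was read after 2 h with the B/G FRET substrate at room temperature.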
On the % scale 0 is the no-effect control and ±100 the full control effect.

COC(=O)C(C)O (stereo not drawn)
inactive: Potency [1] | Potency [2] | Potency [3] | Potency [4] | Potency [5] | Potency [6] | outcome [7] | outcome [8] | outcome [9] | outcome [10] | outcome [11] | outcome [12] | outcome [13] | outcome [14] | outcome [15] | outcome [16] | outcome [17] | outcome [18]

O=C1CCC(C2CCCCC2)CC1
inactive: Potency [1] | Potency [2] | Potency [3] | Potency [4] | Potency [5] | Potency [6] | outcome [7] | outcome [8] | outcome [9] | outcome [10] | outcome [11] | outcome [12] | outcome [13] | outcome [14] | outcome [15] | outcome [16] | outcome [17] | outcome [18] | Potency [19] | Potency [20]

C=Cc1ccccc1
inactive: Potency [1] | Potency [2] | Potency [3] | Potency [4] | Potency [5] | Potency [6] | outcome [7] | outcome [8] | outcome [9] | outcome [10] | outcome [11] | outcome [12] | outcome [13] | outcome [14] | outcome [15] | outcome [16] | outcome [17] | outcome [18]

CC/C=C\CCOC(=O)CCCCC
inactive: Potency [1] | Potency [2] | Potency [3] | Potency [4] | Potency [5] | Potency [6] | outcome [7] | outcome [8] | outcome [9] | outcome [10] | outcome [11] | outcome [12] | outcome [13] | outcome [14] | outcome [15] | outcome [16] | outcome [17] | outcome [18]

CCN[C@H]1CN(CCCOC)S(=O)(=O)c2sc(S(N)(=O)=O)cc21
inactive: Potency [1] | Potency [2] | Potency [3] | Potency [4] | Potency [5] | Potency [6] | fluorescence, relative to Rose Bengal [7] -0.145% [at 18.6 µM] | fluorescence, % of fluorescein control [8] -0.244% [at 18.6 µM] | fluorescence, % of triamterene [9] 0.009% [at 18.6 µM] | fluorescence, % of fluorescent control [10] 0.0594% [at 18.6 µM] | fluorescence, % of fluorescein [11] -0.0786% [at 18.6 µM] | fluorescence, % of fluorescent control [12] 0.113% [at 18.6 µM] | activity change [13] -0.0447% [at 18.6 µM] | fluorescence, % of fluorescent control [14] -0.021% [at 18.6 µM] | fluorescence, % of Rose Bengal [15] 0.0022% [at 18.6 µM] | fluorescence, % of fluorescent control [16] -0.0073% [at 18.6 µM] | fluorescence, % of fluorescein control [17] 0.0136% [at 18.6 µM] | fluorescence, % of fluorescent control [18] -0.117% [at 18.6 µM] | Potency [19]

O=Cc1ccc(F)c(Br)c1
inactive: Potency [1] | Potency [2] | Potency [3] | Potency [4] | Potency [5] | Potency [6] | outcome [7] | outcome [8] | outcome [9] | outcome [10] | outcome [11] | outcome [12] | outcome [13] | outcome [14] | outcome [15] | outcome [16] | outcome [17] | outcome [18]

CCCCCOc1ccc(C2SC(=O)NC2=O)cc1OCC (stereo not drawn)
active: Potency [6] 29.8 µM
inactive: Potency [1] | Potency [2] | Potency [3] | Potency [4] | Potency [5] | outcome [7] | outcome [8] | outcome [9] | outcome [10] | outcome [11] | outcome [12] | outcome [13] | outcome [14] | outcome [15] | outcome [17] | outcome [18]
